Assay outcomes: PubChem BioAssay, The Scripps Research Institute Molecular Screening Center
GPR151 ag = activators of human GPR151. PathHunter beta-arrestin GPR151 cells, luminescence. activation, % at 11.2 µM. hit rate 1% among 650,000; in the data active = activation above about 4.9%;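 also: 0% = median of compound wells and 100% = cells with positive control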
MITF inh = blocks human microphthalmia-associated transcription factor | hit rate 0.91% among 650,000 | AlphaScreen MITF homodimerization, bead proximity signal | O75030 | AID 1259374 | inhibition, % at 2.6 µM; in the data active = inhibition above about 50%;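 also: 0% = vehicle wells with protein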
Target sequence (O75030 whole entry, looked up): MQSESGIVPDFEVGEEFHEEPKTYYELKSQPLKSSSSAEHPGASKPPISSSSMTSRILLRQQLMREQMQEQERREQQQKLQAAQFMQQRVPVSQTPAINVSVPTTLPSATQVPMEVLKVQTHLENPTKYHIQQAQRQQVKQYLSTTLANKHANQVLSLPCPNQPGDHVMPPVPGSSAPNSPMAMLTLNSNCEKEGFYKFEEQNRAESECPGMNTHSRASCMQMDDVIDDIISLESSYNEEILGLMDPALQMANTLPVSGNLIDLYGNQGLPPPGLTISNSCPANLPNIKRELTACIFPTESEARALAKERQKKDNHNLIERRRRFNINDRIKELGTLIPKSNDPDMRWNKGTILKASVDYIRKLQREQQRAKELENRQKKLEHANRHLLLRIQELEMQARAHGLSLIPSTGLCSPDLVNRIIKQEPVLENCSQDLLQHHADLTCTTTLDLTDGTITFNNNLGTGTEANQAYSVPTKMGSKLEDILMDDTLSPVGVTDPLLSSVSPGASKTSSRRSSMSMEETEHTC
TEAD-YAP inh = TEAD-YAP interaction inhibition; HEK-TIYL cells, TEAD-Gal4/YAP UAS-luciferase luminescence; inhibition, % at 9.12 µM; hit rate 1.4% among 640,000; AID 1259422; in the data active = inhibition above about 32%;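 also: 0% = median of test compound wells and 100% = reference inhibitor wells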
FBW7 activator = human FBW7 E3 ligase activation, primary screen | hit rate 0.13% among 650,000 | AID 1259310 | AlphaScreen FBW7–phospho-cyclin E peptide binding, activator screen | normalized activity (activation), % at 26.1 µM; in the data active = normalized activity above about 1.9%;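 also: purified mutant Fbw7 with reduced substrate affinity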
The depositor's hits bear a star. The list is not random: actives were taken first. Their share in the collection is about 3.4%.

SMILES | GPR151 ag | MITF inh | TEAD-YAP inh | FBW7 activator
Oc1ccc(Br)c(C(Nc2ccccn2)c2ccc3cccnc3c2O)c1 (configuration not stated) | 0 | 12 | 85* | 0
CCOc1ccc(-n2c(SCC(=O)N3CCCC3)nc3c(sc(=S)n3-c3ccccc3)c2=O)cc1 | 0 | -3 | -1 | 0
Cc1nc2c(c(C)c1CCC(=O)N1CCCCCC1)c(=O)n(C)c(=O)n2C | 0 | 0 | 51* | 0
O=C1NC(=S)N/C1=C/c1ccc(O)c(O)c1 | 1 | 87* | 17 | 0
c1cnc2ccc(Nc3nc(Nc4ccc5c(c4)OCO5)c4[nH]cnc4n3)cc2c1 | 2 | 12 | 3 | 0
c1cc(C2=NNC(c3ccncc3)=NN2)ccn1 | -1 | 6 | 3 | 0
CCCCC(=O)Nc1ccc(Nc2nc(C)cc(N3CCCC3)n2)cc1 | 0 | -18 | 65* | 0
CNC(=O)c1ccccc1Nc1ccnc(Nc2ccccn2)c1 | 0 | 5 | 76* | -1
O=C(COC(=O)C1CC2C=CC1C2)c1ccc(Cl)cc1 (configuration not stated) | -2 | 10 | -54 | 1
COc1cc(/C=C(\C#N)C(=O)Nc2ccc(Cl)cc2)cc([N+](=O)[O-])c1O | -1 | 23 | 8 | 1
COc1ccc(-c2cc(C(=O)N3CCN(c4ccccc4OC)CC3)c3ccccc3n2)cc1 | 1 | -12 | 41* | 0
c1nc(NCC2CCCCC2)c2ccsc2n1 | 0 | -9 | 36* | 0
Cc1nc2ccccn2c1C(=O)Nc1ccc(CC(=O)NCc2cccs2)cc1 | -1 | -10 | 55* | 0
O=C(Nc1ccc(N2CCN(C(=O)c3ccco3)CC2)cc1)c1cccc2ccccc12 | 0 | 9 | 55* | 0
CCCN(C(=O)c1ccc(Cl)cc1)c1c(C)n(C)n(-c2ccccc2)c1=O | -1 | 3 | -6 | 3.2*
C=CCn1c(SCC(=O)Nc2ccc3c(c2)OCCO3)nnc1-c1cccs1 | 0 | 10 | 51* | 0
CCOc1ccc2nc(NC(=O)CCCC(=O)O)sc2c1 | -1 | -12 | 13 | 0
CCOC(=O)N1CCN(S(=O)(=O)c2ccc(C(=O)Nc3sc4c(c3C(=O)OC)CCN(C(C)C)C4)cc2)CC1 | 0 | 18 | 3 | 0
Cc1ccc(/C=C/C(=O)c2ccc(O)cc2)cc1 | -2 | -1 | 47* | 0
Cc1nc(C)c(-c2ccc(SCC(N)=O)nn2)s1 | 1 | -3 | -13 | 0
Cc1ccc(S(=O)(=O)N2CCOCC2)c(C)c1N1CCCC1=O | -1 | 7 | 5 | 0
Cn1c(C(=O)O)c(CC(=O)Nc2ccc3c(c2)OCCO3)c2ccccc21 | -1 | 21 | 35* | 0
O=C(N/N=C/c1cccc(O)c1)c1n[nH]c2c1CCC2 | -6 | 11 | 46* | 0
Cc1ccc(S(=O)(=O)N(CCc2ccccc2)CC(=O)N/N=C/c2ccncc2)cc1 | 0 | -3 | -4 | 0
COc1ccc(Cl)cc1NS(=O)(=O)c1ccc(OC)c(C)c1C | 0 | 9 | 42* | 0
SMILES | GPR151 ag | MITF inh | TEAD-YAP inh | FBW7 activator
CCc1ccc(-n2nc3cc(C)c(N)cc3n2)cc1 | -1 | 8 | -32 | 1
CCCCN1C(C)=CC(=C2C(=O)c3ccccc3C2=O)C=C1C | -3 | 5 | 56* | 0
COc1cc(CN2CCN(Cc3ccc4c(c3)OCO4)CC2)cc([N+](=O)[O-])c1O | -1 | 28 | 1 | 0
CC(C)Sc1ccc(C(=O)Nc2nccs2)cc1 | -6 | 20 | 55* | 0
CC(=O)Nc1ccc2nc(NC(=O)c3ccccc3C)sc2c1 | -5 | -5 | -56 | 0
Cc1ccc(Nc2ccc(Nc3ccc(C)cc3)cc2)cc1 | 1 | 25 | -14 | 0
O=C(/C=C/c1ccccc1)OCCN1CCOCC1 | 0 | 9 | 0 | 1
CSc1ncc(CN2CCCC(N3CCC(CO)CC3)C2)cn1 (configuration not stated) | 2 | 12 | 9 | 0
Cc1[nH]nc2c1C(c1ccccc1Br)C(C#N)=C(N)O2 (configuration not stated) | 1 | 15 | -10 | 1
CCOc1cccc(C2CC(c3cccc(OC)c3)=NC(C(C)C)N2)c1O (configuration not stated) | 0 | 3 | 36* | 0
